# Measurements from PubChem BioAssay (NCATS).
# Inconclusive results are not listed. Where a call stands in place of a potency, no number is given. Unmarked numbers belong to inactive results. The source made the active and inactive calls. The call rests on the fitted dose curve; in most records, active means well fitted curve in either direction with a large enough effect (not every such curve was filed as active); inconclusive means small, poorly fitted or top-dose-only effect, or another doubt; inactive means flat fitted curve, though single readings scatter.
# Molecular target: Mitogen-activated protein kinase 10 (Mus musculus) (UniProt Q61831)
# Assay: JNK3 AlphaScreen Assay (AID 530);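 further: kinase came from lysate of stimulated human HepG2 cells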
# Details: JNK3 lysate, c-Jun phosphorylation; series mostly up to 57.1 µM
# Source text: NIH Chemical Genomics Center [NCGC]
# NIH Molecular Libraries Screening Centers Network [MLSCN]
# The c-jun N-terminal kinase (JNK) family are serine/threonine protein kinases that phosphorylate c-jun, a component of the transcription factor […] (AP-1). JNK kinases are members of the mitogen-activated protein kinase family including the extracellular regulated kinases and p38 kinases. Three JNK genes (JNK 1, 2, and 3) have been identified in humans so far. JNK1 and JNK2 have a broad distribution and JNK3 is primarily found in neuronal tissues and cardiac myocytes.
# JNK3 has been under consideration as a target for the treatment of neurodegenerative disorders. […] JNK pathway is also involved in pathological process in a mouse model of Parkinson's disease (Xia et al., 2001).
# Given these potential tissue distributions and links to neuroprotection, JNK3 inhibitors should provide useful investigational tools to study the role of this kinase in several diseases including, arthritis, stroke, myocardial infarction, ischemic injury and Parkinson's disease.
# A homogeneous AlphaScreen is developed to measure the activity of JNK3. AlphaScreen is a two bead-based proximity-dependent chemical energy transfer luminescent assay platform. The phosphorylation of a biotinylated c-jun substrate by JNK3 can be detected with an antibody raised against phosphorylated c-jun. This process brings streptavidin donor beads and Protein-A acceptor beads to within a proximity range of <200 nm, and subsequently lead a chemical luminescent reaction upon exciting donor beads with 680 nm laser excitation light. Inhibition of JNK3 activity by small molecules and subsequent decrease in the antibody binding to biotinylated c-jun could attenuate or abolish this chemical luminescent reaction.
# Yang DD, Kuan CY, Whitmarsh AJ, Rincon M, Zheng TS, Davis RJ, Rakic P and Flavell RA (1997) Absence of excitotoxicity-induced apoptosis in the hippocampus of mice lacking the Jnk3 gene. Nature 389:865-870. [PMID: 9349820]
# Herdegen T, Claret FX, Kallunki T, Martin-Villalba A, Winter C, Hunter T, and Karin M (1998) Lasting N-terminal phosphorylation of c-Jun and activation of c-Jun N-terminal kinases after neuronal injury. J.Neurosci. 18:5124-5135. [PMID: 9651196]
# Xia XG, Harding T, Weller M, Bieneman A, Uney JB and Schulz JB (2001) Gene transfer of the JNK interacting protein-1 protects dopaminergic neurons in the MPTP model of Parkinson's disease. Proc.Natl.Acad.Sci.U.S.A. 98:10433-10438.
# NCGC Assay Protocol Summary:
# GST-cJun (1-79) (Stratagene, La Jolla CA, #205145) was biotnylated by PerkinElmer (PerkinElmer-BioSignalInc. Montreal, Canada) and was detectable by the streptavidin Donor beads. Anti-(phospho)cJun (Ser73) antibody was from UpState (Charlottesvilles, VA, #06-659). JNK3-containing lysates were generated from HepG2 cells and pre-activated by interleukin1-beta and tumor necrosis factor alpha. All reagents were stored at -20 C before using. Phosphorylated biotinylated-GST-cJun was recognized by Anti-(phospho)cJun (Ser73) antibody and this process brings acceptor and donor beads together. Therefore JNK3 phosphorylation of cJun can be measured by Alpha reading by EnVision (PerkinElmer, Boston, MA).
# The composition of kinase buffer was (in mM) 20 tris- HCl (pH 7.6) 10 MgCl2, 1 DTT, and 0.1 Na3VO4 and 0.01% Tween-20. Beads were diluted in detection buffer containing (in mM) 20 tris-HCl (pH 7.7), 20 NaCl and 80 EDTA and 0.3% BSA. The assay was performed at room temperature. All compounds were screened as titrations from 0.6 nM to 46 uM final concentration. The assay was performed in 1536-well format (white solid bottom and untreated) as follows:
# Sequence,Parameter,Value,Description
# 1,Reagent,3 uL,Biotin-GST-cJun, Anti-(phospho)cJun and pre-activated JNK3-containing lysates
# 2,Compound,23 nL,Final concentration was 0.6nM to 46uM
# 3,Time,15 minutes,Room Temperature
# 4,Reagent,1 uL,ATP final concentration 10uM
# 6,Reagent,0.5 uL,2ng/well bead mixture
# […]
Compound,"activity change, negative = inhibition",Potency
COc1cc2c(cc1OC)[C@@]13CCN4CC5=CCO[C@H](CC(=O)O)[C@@H]([C@H]1N2)[C@H]5C[C@H]43,4.42% [at 11.4 µM],–
CCCCOCC1CO1 (stereo not given),–,inactive
c1ccoc1,–,inactive
O=S(=O)(O)/C(=C\c1ccccc1)c1ccccc1 (tested in a mixture with another compound),4.57% [at 11.4 µM],–
CC(C)CNCCc1ccccn1,2.37% [at 11.4 µM],–
O=C(O)[C@H]1CCN1,–,inactive
O=[As](O)(O)c1ccc(Cc2ccc([As](=O)(O)O)cc2)cc1,-5.31% [at 11.4 µM],–
O=[N+]([O-])/C=C/c1ccccc1,–,inactive
Nc1ccc(Cc2ccc(N)cc2)cc1,–,inactive
O=C(O)[C@H]1[O][Sb][O][C@@H](C(=O)O)C1O (stereo not given in full),-2.33% [at 11.4 µM],–
N#CCCCCC#N,–,inactive
CC1(C)N=C(N)N=C(N)N1c1cccc(C(=O)Nc2ccc(S(=O)(=O)F)cc2)c1,7.01% [at 11.4 µM],–
O=C(Oc1ccc(S(=O)(=O)F)cc1F)c1ccccc1Cl,2.49% [at 11.4 µM],–
C[C@]1(O)CC[C@H]2[C@@H]3[C@@H](O)CC4=CC(=O)CC[C@@]4(C)[C@H]3CC[C@]21C,-3.1% [at 11.4 µM],–
Nc1ncc([N+](=O)[O-])s1,–,inactive
O=C(O)C[O][Sb][O]CC(=O)O,1.01% [at 11.4 µM],–
O=Cc1ccc(Cl)cc1Cl,–,inactive
CCCC[N+](=O)[O-],–,inactive
Oc1ccc(Cl)c(Cl)c1Cl,–,inactive
CCOC(=O)[C@@H]1[C@@H]2c3ccccc3-c3ccccc3[C@H]2C[C@H]1O,-2.11% [at 11.4 µM],–

Compound,"activity change, negative = inhibition",Potency
N#Cc1cccc(NC(=O)N2CCCC3(CCN(C(=O)Oc4ccccc4)CC3)C2)c1,–,inactive
CC(=O)O[C@H]1CC[C@@]2(C)[C@@H](CC[C@H]3[C@H]2CC(=O)[C@]2(C)[C@@H]3C[C@@H](N3CC3)[C@H]2C(C)=O)C1,-0.773% [at 11.4 µM],–
O=C(O)CBr,–,inactive
CN(C)CCCc1cccnc1,3.96% [at 11.4 µM],–
CCNC(=O)[C@@H]1O[C@@H](n2cnc3c(N)ncnc32)[C@@H](O)[C@H]1O,–,inactive
NS(=O)(=O)c1ccc(-c2ccc([As](=O)(O)O)cc2)cc1,2.57% [at 11.4 µM],–
Cn1c(=O)c2[nH]cnc2n(C)c1=O.[CH2-][C@H](Cc1cccc2cc(C(=O)O)c(=O)oc12)OC.[Hg].[OH-],-0.539% [at 11.4 µM],–
CC(Cl)(Cl)Cl,–,inactive
O=C(O)C(C(=O)O)P(=S)(S)c1ccccc1 (stereo not given),2.73% [at 11.4 µM],–
COc1c(C(C)(C)C)cc([N+](=O)[O-])c(C)c1[N+](=O)[O-],–,inactive
Nc1c(Cl)cc([N+](=O)[O-])cc1Cl,–,inactive
Cc1c([C@@H](C)[C@H]2NC[C@H](C)C[C@@H]2O)ccc2c1C[C@@H]1[C@H]2CC=C2C[C@@H](O)CC[C@@]21C,-0.822% [at 11.4 µM],–
COc1ccc2c(c1)[C@]13CCCC[C@@H]1[C@H](C2)NCC3,–,inactive
Nc1ccc(Cl)c(Cl)c1,–,inactive
Cc1ccc(S(=O)(=O)O[C@H]2CN3CCC2CC3)cc1,5.42% [at 11.4 µM],–
CN(C)CCCNc1c2c(nc3ccc(Cl)cc13)CCCC2,3.7% [at 11.4 µM],–
CC(C)N[C@@H](C)Cc1ccc(I)cc1,–,inactive
CS(=O)(=O)O[C@H]1CN2CCC1CC2,2.61% [at 11.4 µM],–
CC(C)Br,–,inactive
Nc1ccc(-c2ccc(N)cc2)cc1,–,inactive
